{"source": "paper PMC7819943", "about": "“Rice protein-binding microarrays: a tool to detect cis-acting elements near promoter regions in rice”", "note": "Whole data set: some 35,000 sequences, median “fluorescence intensity (a.u.)” near 10,000, cut for the highest 2% near 52,000. This is one part of a sample in which the highest values are shown more often than they occur."}
{"target": "T1, OsWOX13 (Oryza sativa, UniProt Q5QMM3 1-267)", "T1 sequence": "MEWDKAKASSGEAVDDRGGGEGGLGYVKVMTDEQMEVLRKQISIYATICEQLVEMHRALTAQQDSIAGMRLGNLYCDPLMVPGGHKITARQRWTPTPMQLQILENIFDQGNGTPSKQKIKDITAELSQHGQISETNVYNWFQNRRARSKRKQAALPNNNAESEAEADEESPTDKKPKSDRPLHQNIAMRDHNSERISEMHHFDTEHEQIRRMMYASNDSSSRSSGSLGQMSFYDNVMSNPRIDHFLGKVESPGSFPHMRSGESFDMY", "assay": "protein-binding microarray (RPBM); PBS, 2% BSA, 51.3 ng/ul salmon testes DNA, 50 uM zinc acetate, 200 nM TF, 25 C, 1 h; high values mean tight binding", "conditions": "protein: recombinant; tags: N-terminal polyhistidine and DsRed monomer fusion (pET32a); label: CyDye5-dUTP incorporated in the synthesized complementary strand; 3' TTTTT single-stranded linker to array surface; dsDNA, one strand shown", "in_short": "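Binding signal here means per-feature fluorescence intensity in arbitrary units. The values were read on an Axon 4000B scanner after a custom Agilent array, double-stranded by primer extension with Cy5-dUTP, was incubated with 200 nM protein at 25 °C for 1 h in PBS with 2% BSA, salmon testes DNA and 50 µM zinc acetate, then washed. The proteins were transcription factors with an N-terminal polyhistidine tag and DsRed, expressed in E. coli BL21-CodonPlus and purified on Ni–NTA.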"}
{"sequence": "GCATGTTGATTATACCAGTAAGTTTCACGCACGCACACCGCGGAGTCACCTAGTGCAG", "binding signal": "13000 fluorescence intensity (a.u.)"}
{"sequence": "AGATGCTGCATGGTTGATTGGTTTCAAGTAATTTCATGGGCGGAGTCACCTAGTGCAG", "binding signal": "7340 fluorescence intensity (a.u.)"}
{"sequence": "ATGTGCTAATGATGGATTAATTACGCTTAATAAATTCGTCCGGAGTCACCTAGTGCAG", "binding signal": "28000 fluorescence intensity (a.u.)"}
{"sequence": "CATACATATGTAATTTACTTCGATTCGATTAAATTGGCAGCGGAGTCACCTAGTGCAG", "binding signal": "7090 fluorescence intensity (a.u.)"}
{"sequence": "AATATTAGATTGGCTATAGATGAATTGTAGCTAGTAGTTGCGGAGTCACCTAGTGCAG", "binding signal": "54100 fluorescence intensity (a.u.)"}
{"sequence": "AAGCCTAATTAATCCATCCTTAGCAGATGTGGGTTACCGTCGGAGTCACCTAGTGCAG", "binding signal": "8630 fluorescence intensity (a.u.)"}
{"sequence": "GCATGACAAATGGCGTTAATTAGTCCACAAATAATATATACGGAGTCACCTAGTGCAG", "binding signal": "3210 fluorescence intensity (a.u.)"}
{"sequence": "AAATAATGTACAAAAGGTGATAGATGAAACAATAAAGTAGCGGAGTCACCTAGTGCAG", "binding signal": "4460 fluorescence intensity (a.u.)"}
{"sequence": "TATTAGATTGGCTATAGATGAATTGGAGCTAGTAGTTGGCCGGAGTCACCTAGTGCAG", "binding signal": "46700 fluorescence intensity (a.u.)"}
{"sequence": "ACACTAAATTAATGTATGCAATGTCCATTGGTAAATAACTCGGAGTCACCTAGTGCAG", "binding signal": "14900 fluorescence intensity (a.u.)"}
{"sequence": "TATATTATTTGTCAATCTTATTGTCAACTTATTAATCATCCGGAGTCACCTAGTGCAG", "binding signal": "7160 fluorescence intensity (a.u.)"}
{"sequence": "CATAATGATTGCGTTGAACGTTGGTTGCTTGATCATCTTTCGGAGTCACCTAGTGCAG", "binding signal": "18600 fluorescence intensity (a.u.)"}
{"sequence": "TGAAATGGTTAAATGATTTGGGTTGAAATATTATGAAAATCGGAGTCACCTAGTGCAG", "binding signal": "3220 fluorescence intensity (a.u.)"}
{"sequence": "GTCTTTATTTGATTGATCATCTGGCATCAATCAATCGGCTCGGAGTCACCTAGTGCAG", "binding signal": "65500 fluorescence intensity (a.u.)"}
{"sequence": "ATGGAATCAGTAATTAACTAGAAATAAATTAATACTCCTACGGAGTCACCTAGTGCAG", "binding signal": "9880 fluorescence intensity (a.u.)"}
{"sequence": "TCTAATTTATTAGAGCGCCACATGACGGCTTGAGAGCGTTCGGAGTCACCTAGTGCAG", "binding signal": "19200 fluorescence intensity (a.u.)"}
{"sequence": "TTGATAGATTGATCGTTAGTGCTTTTGTCCAATTTGTTCACGGAGTCACCTAGTGCAG", "binding signal": "64200 fluorescence intensity (a.u.)"}
{"sequence": "GTTGATGAGAGTGAAATTTGATTGACAAAGGATTGACTGGCGGAGTCACCTAGTGCAG", "binding signal": "64400 fluorescence intensity (a.u.)"}
{"sequence": "CGGTCAAATTATCCAAATTAATTAAAGAGGGAACTCGGTCCGGAGTCACCTAGTGCAG", "binding signal": "35300 fluorescence intensity (a.u.)"}
{"sequence": "TTAATATAAAAGTAATTATTTAAATTGTAGAAACAATTTACGGAGTCACCTAGTGCAG", "binding signal": "5710 fluorescence intensity (a.u.)"}
{"sequence": "TCAGCTAATCAGCTAACTGGTCCTTTTCCTACTTCCCTTGCGGAGTCACCTAGTGCAG", "binding signal": "8010 fluorescence intensity (a.u.)"}
{"sequence": "GACAGTTTGATTTCCTCTTGTGTTTATGCATTATTTTGTGCGGAGTCACCTAGTGCAG", "binding signal": "3640 fluorescence intensity (a.u.)"}
{"sequence": "CCCAAATTAATCATCATGTAATAGAATGATATATTCATTGCGGAGTCACCTAGTGCAG", "binding signal": "49200 fluorescence intensity (a.u.)"}
{"sequence": "ATATAATTAATTAAAATATTAATTATTATTTGTAAAATGGCGGAGTCACCTAGTGCAG", "binding signal": "65500 fluorescence intensity (a.u.)"}
{"sequence": "AATAATTGAATATATTTTCATAATAAATTTGTCTTGGGTTCGGAGTCACCTAGTGCAG", "binding signal": "44400 fluorescence intensity (a.u.)"}
{"sequence": "GTTTGGATTGATTATTGGGACAGTGAAATTGACCATTTGACGGAGTCACCTAGTGCAG", "binding signal": "39600 fluorescence intensity (a.u.)"}
{"sequence": "CCGACGGCTCAGATTGACTGCAGTAGTGGGTATCTCTTCTCGGAGTCACCTAGTGCAG", "binding signal": "13700 fluorescence intensity (a.u.)"}
{"sequence": "ATGTGGCCGATAATTGCTTTGCATGCTGATGGATGTGGCTCGGAGTCACCTAGTGCAG", "binding signal": "4180 fluorescence intensity (a.u.)"}
{"sequence": "CTGATTGAAATTGAAAGTTTGATTGAAATTGAAACGATGCCGGAGTCACCTAGTGCAG", "binding signal": "65300 fluorescence intensity (a.u.)"}
{"sequence": "ATAACTTTTAATTTAAGCTAATTTTATTTCTGCCGGACATCGGAGTCACCTAGTGCAG", "binding signal": "19600 fluorescence intensity (a.u.)"}
{"sequence": "TATGAATGACATATAAACAGATAATCGTGTTCACCGAATGCGGAGTCACCTAGTGCAG", "binding signal": "20900 fluorescence intensity (a.u.)"}
{"sequence": "TTCCGGTGATTAGTCAACTGCCACGACCAGATTAATCTACCGGAGTCACCTAGTGCAG", "binding signal": "20300 fluorescence intensity (a.u.)"}
{"sequence": "GAAAATGACCAAATTATGAAAACATCCAGGCAATGGATCTCGGAGTCACCTAGTGCAG", "binding signal": "3240 fluorescence intensity (a.u.)"}
{"sequence": "TTAAATTTAATTAAATTTAAAGCAGTTTGATTTTGACCAACGGAGTCACCTAGTGCAG", "binding signal": "56000 fluorescence intensity (a.u.)"}
{"sequence": "TTCCGGCCTAGATTGAATCTGGGTTTAACCGTAAGAGTCCCGGAGTCACCTAGTGCAG", "binding signal": "6260 fluorescence intensity (a.u.)"}
{"sequence": "ACGTTTAATATTTATAATTAATTTTCAAACATCCGATGTGCGGAGTCACCTAGTGCAG", "binding signal": "19300 fluorescence intensity (a.u.)"}
{"sequence": "TTGGAGATGATTGATTGGAAATCTTCTTCCAGTCTCCTCTCGGAGTCACCTAGTGCAG", "binding signal": "61700 fluorescence intensity (a.u.)"}
{"sequence": "GGAATTGGTAACAGCAAGCTTAACAGAGAAAGGTAGTCGACGGAGTCACCTAGTGCAG", "binding signal": "8350 fluorescence intensity (a.u.)"}
{"sequence": "TGATCTGATTGAACAGTCAATCACAGATTCACAGTAGGACCGGAGTCACCTAGTGCAG", "binding signal": "62500 fluorescence intensity (a.u.)"}
{"sequence": "TATTGATTAAACATAATGGTCTCACAATATTTTAGTTACCCGGAGTCACCTAGTGCAG", "binding signal": "27300 fluorescence intensity (a.u.)"}
{"sequence": "ATTCATATAATTTGTATCACCTCAATAATAATTGGTATCACGGAGTCACCTAGTGCAG", "binding signal": "14700 fluorescence intensity (a.u.)"}
{"sequence": "TGTTTTACCCTGATTGCGTGAAGTGAAACTATTATTCAGGCGGAGTCACCTAGTGCAG", "binding signal": "3550 fluorescence intensity (a.u.)"}
{"sequence": "ACTTTCTGTCAATTAGCCATTAGGTCAGTAGCCCAAAGTCCGGAGTCACCTAGTGCAG", "binding signal": "24300 fluorescence intensity (a.u.)"}
{"sequence": "GTTTATTTGGGCCTGATTGGCACAGATGGTAGTGCCATGTCGGAGTCACCTAGTGCAG", "binding signal": "31700 fluorescence intensity (a.u.)"}
{"sequence": "TAATGGTTTTCAGACAAATGGATAATTAAGCTGATAGCGACGGAGTCACCTAGTGCAG", "binding signal": "65400 fluorescence intensity (a.u.)"}
{"sequence": "AGTGATTAATTCATTCCAAAAGACAGTAGCGACATCTATTCGGAGTCACCTAGTGCAG", "binding signal": "20300 fluorescence intensity (a.u.)"}
